Screens as filed in PubChem BioAssay.
Only some compounds are listed: those with a hit (about 21% of all), similar ones and a draw of the others.
HCV inhibitor = qHTS Assay for Inhibitors of Hepatitis C Virus (HCV); hit rate 3.4% among 340,000; Huh7.5.1 HCVcc-Cre infection, luciferase reporter, 44 h; Potency, µM (highest dose often 41.8 µM), for inactives: at the highest dose activity change, negative = inhibition, hits mostly inhibitors; AID 651820, 2012; also: potency is read from the fitted curve at half-maximal effect; % is scaled to controls: 0 for no effect and ±100 for the full control effect
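Antiviral activity was scored by luciferase reporter output from cells infected with HCVcc-Cre (~0.5 moi) in presence of compound, 44 h infection period, cells seeded 1,000/well 4 h prior.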
Shiga toxin inh = A qHTS for Small Molecule Inhibitors of Shiga Toxin | Vero cells, Shiga toxin protein synthesis inhibition reporter | inhibition, % at 38.7 µM | hit rate 9.2% among 290,000 | AID 2315, 2010; in the data active = inhibition mostly above about 28%, no sharp cut-off; inactive = mostly below about 43%; also: 0% is about no effect
Pf growth 48h = Primary qHTS for delayed death inhibitors of the malarial parasite plastid, 48 hour incubation; AID 504832, 2011; hit rate 5.9% among 310,000; P. falciparum luciferase growth in erythrocytes, 48 h; Potency, µM (top dose mostly 28.7 µM), for the others: at the highest dose activity change, negative = inhibition, most hits filed as inhibitors; also: potency is read from the fitted curve at half-maximal effect; % is scaled to controls: 0 for no effect and ±100 for the full control effect
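Compounds are pin-transferred into medium, infected erythrocytes (2% hematocrit, 0.1% parasitemia final) are added, and plates sit one parasite generation at 37 C in 5% CO2. Detection reagent is then added and luminescence measured.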
Cycloheximide cs = Cycloheximide Counterscreen for Small Molecule Inhibitors of Shiga Toxin; cell reporter, cycloheximide protein synthesis inhibition counterscreen; max response, %; hit rate 12% among 300,000; in the data active = max response mostly above about 13%, no sharp cut-off; inactive = mostly below about 14%; also: read at 38.3 µM for the half of the compounds with a filed dose; 0% is about no effect
Pf growth 96h = Primary qHTS for delayed death inhibitors of the malarial parasite plastid, 96 hour incubation; P. falciparum luciferase reporter growth, 96 h; Potency, µM (doses to about 28.7 µM), without a hit: top-dose activity change, negative = inhibition, actives largely listed as inhibitors; hit rate 6.9% among 320,000; AID 504834, 2011; also: potency is read from the fitted curve at half-maximal effect; % is scaled to controls: 0 for no effect and ±100 for the full control effect
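Two-generation exposure (96 h) targets delayed-death phenotype. Reporter parasites carrying integrated firefly luciferase, in red cells at 2% hematocrit and 0.05% parasitemia final, kept at 37 C, 5% CO2; luminescence loss indicates inhibition.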
AMA1-RON2 inh = qHTS for Inhibitors of AMA1-RON; Towards Development of Antimalarial Drug Lead: Primary Screen | Potency, µM (doses to about 58.2 µM), for inactives: top-dose activity change, negative = inhibition, usual class: inhibitors | AlphaScreen AMA1-biotinylated RON2 peptide binding | hit rate 0.2% among 360,000;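 also: potency is read from the fitted curve at half-maximal effect; 0% = vehicle wells and -100% = peptide control; nearly all actives have a fitted effect of over 45% in size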
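AMA1 (3D7) with his tag at 25 nM final met compounds first, then biotinylated RON2 peptide at 25 nM; detection used donor plus acceptor beads, 10 µg/mL apiece, read by AlphaScreen after 30 min at room temperature.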
Numbers without * were called inactive; i = inactive; ? = inconclusive; . = no result shown; [ ] = another dose, or the depositor's remark. Unless noted, calls follow the shape of the dose curve; as a rule, active = well fitted curve in the direction sought with a large enough effect; inconclusive = small, poorly fitted or top-dose-only effect, or another doubt; inactive = no such curve, though single readings can be large; an effect the other way counts as inactive or inconclusive.

SMILES	HCV inhibitor	Shiga toxin inh	Pf growth 48h	Cycloheximide cs	Pf growth 96h	AMA1-RON2 inh
COc1ccc(OCCNC(=O)c2ccc3nc(C)c(N(C)Cc4ccc(NC(C)=O)cc4)n3c2)cc1	.	.	.	.	.	-3%
CC(C)N1CCC1(C)C(=O)Nc1cc(-c2ccccc2)nn1C (configuration not stated)	.	.	.	.	.	17%
CCCN(C(=O)CCl)C1=CCCCC1	13µM*	-13	?	5	-37%	-3%
CC(C)C[C@@]12C(=O)N(c3cccc(F)c3)C(=O)N1[C@H](c1ccc(Cl)cc1)[C@@H]1C(=O)N(C3CCCCC3)C(=O)[C@@H]12	2%	.	2.9µM*	.	4.7µM*	-3%
CC(=O)Nc1ccc(NC(=O)c2cc(S(=O)(=O)N3CCCCC3)ccc2N2CCOCC2)cc1	35%	.	.	.	.	2%[11.6 µM]
Cc1cccc(-c2nnn(Cc3nnc(NC(=O)c4ccccc4)s3)n2)c1	16%	-3	3%	-2	79%	0%
CCOc1ccc2c(c1)C(C)=CC(C)(C)N2S(=O)(=O)c1ccc(NC(C)=O)cc1	?	-24	6.6µM*	-4	45%	-2%
CCOc1ccc(NC(=O)Nc2cc(-c3ccccc3)sc2C(=O)OC)cc1	?	3	?	5	?	-6%[2.32 µM]
COc1ccc(O)c(C2NC(CC(C)C)(C(=O)O)C3C(=O)N(Cc4ccccc4)C(=O)C23)c1 (configuration not stated)	-5%	-7	23%	8.5*	89%	74%
Cc1cc2oc(=O)cc(CSc3nc(N)cc(N)n3)c2cc1C(C)C	-20%	-21	.	-7	?	-10%
CCOC(=O)c1ccc(N2C(=O)c3n[nH]c(C)c3C2c2ccc(OC)c(OC)c2)cc1 (configuration not stated)	12%	-16	?	4	9.3µM*	-10%
CCc1ccc(N2CC(C(=O)N3CCN(S(=O)(=O)c4cccc(F)c4)CC3)CC2=O)cc1 (configuration not stated)	.	.	.	.	.	44%
CSc1ccc(C(=O)NC2CCSc3ccccc32)cc1 (configuration not stated)	2%	38	-5%	11*	?	-8%
O=C(NCCC(=O)N1CCC2(CC1)NCCc1[nH]cnc12)c1ccc(F)c(F)c1	?	-2	6%	-2	29%	1%
CCC(=O)O[C@@H]1[C@H](C)O[C@H](O[C@H]2[C@@H](N(C)C)[C@H](O)[C@@H](O[C@@H]3[C@@H](CC=O)C[C@@H](C)[C@@H](O)/C=C\C=C/C[C@@H](C)OC(=O)C[C@@H](OC(=O)CC)[C@H]3OC)O[C@H]2C)C[C@]1(C)O	.	.	?	.	1.3µM*	.
Cc1ccc(-n2c(Cc3cccn3C)nnc2SCC(=O)NCc2ccco2)cc1	19%	12	8.3µM*	16	45%	4%
COc1cc(OC)c(-c2c3cc(O)c(=O)cc-3oc3cc(O)c(O)cc23)cc1OC	26%	-13	2.3µM*	-4	3.7µM*	7.9µM*
CC1(C)CC(N2CCCC2)=CC(=[N+]2CCCC2)C1	-20%	-4	1.5µM*	6	0.33µM*	7%
Cc1cc(OCC(=O)Nc2cccnc2)c2c(C)cc(=O)oc2c1	-17%	-10	?	-8	?	0%
CC(=O)Oc1ccc2c(=O)c(-c3ccccc3)c(C)oc2c1	-27%	1	?	9	1%	6%
O=C(Nc1sc2c(c1C(=O)c1ccccc1)CCCC2)c1cccnc1	?	-8	0%	-4	0.37µM*	-3%
COc1ccc(N(CC(O)Cn2c3ccccc3c3ccccc32)S(=O)(=O)c2ccccc2)cc1 (configuration not stated)	?	-8	?	-6	10µM*	-4%
COc1ccc(NS(=O)(=O)c2ccc(F)c(F)c2F)cc1S(=O)(=O)N1CCOCC1	13%	.	?	.	-8%	-2%
CCOC(=O)CC(=O)CSc1nc2ccc(OC)cc2cc1C	?	51*	?	21*	33%	14%
Cc1nnc(SCC(=O)N2CCCCC2)s1	?	34*	27%	18*	.	7%
Cc1ccc(NC(=S)N2CCCC(c3nc4ccc(C)cc4[nH]3)C2)c(C)c1 (configuration not stated)	10µM*	6	34%	10*	4%	5%
Cc1cccc(N2CCN(C(=O)Cc3ccccc3[N+](=O)[O-])CC2)c1C	2%	24	15%	27*	-22%	-6%
O=C(Nc1ccccc1)Nc1c(F)cccc1F	-11%	43*	41%	41*	77%	-22%
Cn1nc(C(=O)Nc2ccc3c(c2)OCO3)c2ccccc2c1=O	-10%	1	35%	5	?	0%
